Results filed as inconclusive are left out. Active and inactive are the calls of the source. Calls come from the whole dose curve; as a rule, active = well fitted cell-killing curve with a large enough effect; inconclusive = small, poorly fitted or top-dose-only effect; inactive = flat fitted curve, though single readings scatter.
Assay: Quantitative highthroughput screen to assess conditional lethalithy of NOMO1 cells grown in RPMI1640 with dialyzed fetal bovine serum (RPMI+ds) (AID 1963877); note: nearly all actives have a fitted effect of over 30% in size;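 for viability: 100% = DMSO control wells and 0% = empty wells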
Conditions: NOMO1 in RPMI+dialyzed FBS viability, ATP luminescence, 48 h; series mostly up to 45.8 µM; viability: at the top concentration
Method in brief: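 Each medium arm—HPLM with 10% dialyzed FBS, or RPMI1640 with 5 mM glucose and 10% untreated or dialyzed FBS—was screened against an 11-point, 3-fold compound titration for 48 h at 37 °C, with CellTiter-Glo luminescence as endpoint.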
Potency is the fitted concentration of half-maximal effect.

Structure (SMILES)	viability	Potency
COc1cc2ncnc(Nc3ccc(F)c(Cl)c3)c2cc1NC(=O)C=CCN1CCCCC1	82.8% (inactive)	–
CN(C)CCOc1ccc(-c2nc(-c3ccc4c(c3)CCC4=NO)c(-c3ccncc3)[nH]2)cc1	–	18.7 µM (active)
O=c1ccc2ccc(O)c(O)c2o1	99% (inactive)	–
CC1CC2C3CCC4=CC(=O)C=C[C@]4(C)[C@@]3(F)[C@@H](O)C[C@]2(C)[C@@]1(O)C(=O)CO (stereo partly drawn)	101% (inactive)	–
CC[C@H]1OC(=O)[C@H](C)[C@@H](O[C@H]2C[C@@](C)(OC)[C@@H](O)[C@H](C)O2)[C@H](C)[C@@H](O[C@@H]2O[C@H](C)C[C@H](N(C)C)[C@@H]2O)[C@](C)(O)C[C@@H](C)CN(C)[C@H](C)[C@@H](O)[C@]1(C)O	86.9% (inactive)	–
CC(C)CN(C[C@H](O)[C@H](Cc1ccccc1)NC(=O)O[C@H]1CCOC1)S(=O)(=O)c1ccc(N)cc1	99.7% (inactive)	–
CC1(C)O[C@@H]2C[C@@H]3[C@H]4C[C@@H](F)C5=CC(=O)C=C[C@]5(C)[C@@]4(F)[C@@H](O)C[C@]3(C)[C@]2(C(=O)CO)O1	91.6% (inactive)	–
C[C@H]1C[C@@H]2[C@@H]([C@@H](O)C[C@@]3(C)[C@H]2CC[C@]3(O)C(=O)CO)[C@@]2(C)C=CC(=O)C=C12	96.6% (inactive)	–

Reference: PubChem BioAssay (NCATS)
